Compound activity (PubChem BioAssay)
A selection: hits, their analogues and other compounds. The true share with any hit is near 11%.
G9a block – inhibitors of human histone lysine methyltransferase G9a; G9a H3K9 monomethylation, AlphaScreen, 2 h; Potency, µM (titrated, usually from 102 µM), most hits filed as inhibitors; 350,000 tested, 8.8% active; AID 504332; note: nearly all actives have a fitted effect of over 75% in size
Target sequence (Q96KQ7 913-1193 limits assumed): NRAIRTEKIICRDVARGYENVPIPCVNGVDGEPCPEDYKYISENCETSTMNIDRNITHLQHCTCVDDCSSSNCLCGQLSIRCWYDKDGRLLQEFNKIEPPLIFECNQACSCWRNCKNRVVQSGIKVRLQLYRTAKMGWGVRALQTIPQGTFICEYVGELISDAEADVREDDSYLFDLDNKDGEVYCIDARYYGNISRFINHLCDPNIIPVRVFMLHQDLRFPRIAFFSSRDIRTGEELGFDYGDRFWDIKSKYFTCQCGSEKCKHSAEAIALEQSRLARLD
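Enzyme 20 nM + cpd, 15 min RT; add b-H3K9 pep 500 nM / SAM 20 uM; 2 h RT; anti-H3K9me1 Ab 0.5 ug/mL + SA donor / anti-rabbit acceptor beads 20 ug/mL each, 10 min; AlphaScreen read.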
BAZ2B inh – inhibitors of human BAZ2B bromodomain. Q9UIF8. AlphaScreen BAZ2B-H3K14Ac peptide displacement. Potency, µM (doses to about 114 µM), actives largely listed as inhibitors. 360,000 tested, 4.4% active; note: nearly all actives have a fitted effect of over 60% in size
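Compounds, titrated to a top concentration of 110 uM, were incubated 30 min at room temperature with preformed BAZ2B/acetyl-K14 H3 peptide complex (50 nM each). Proximity signal was measured by AlphaScreen after 20 min with beads.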
JMJD2A Tudor inh – blocks the human JMJD2A Tudor domain. Potency, µM (doses to about 114 µM), hits mostly inhibitors. AlphaScreen JMJD2A-Tudor / H3K4me3 peptide binding. 390,000 tested, 4.4% active; note: nearly all actives have a fitted effect of over 50% in size
L3MBTL1 inh – blocks human L3MBTL1. Q9Y468. AlphaScreen L3MBTL1–H3K9me1 peptide binding. Potency, µM (highest dose often 57.1 µM), most hits filed as inhibitors. 230,000 tested, 0.66% active; note: nearly all actives have a fitted effect of over 60% in size
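Read-out is AlphaScreen signal from streptavidin donor and nickel chelate acceptor beads (10 ug/mL final each) bridging L3MBTL1 (50 nM) and biotinylated K9-monomethylated H3(1-15) peptide (75 nM), after 30 min compound exposure at room temperature.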
HP1b binding inh – HP1-beta chromodomain-methylated histone interaction inhibition; P83916; AlphaScreen HP1-beta / biotin-H3K9me3 peptide binding; Potency, µM (top dose mostly 114 µM), usual class: inhibitors; 390,000 tested, 0.56% active; AID 540317; note: nearly all actives have a fitted effect of over 70% in size
Target sequence (P83916 whole entry, looked up): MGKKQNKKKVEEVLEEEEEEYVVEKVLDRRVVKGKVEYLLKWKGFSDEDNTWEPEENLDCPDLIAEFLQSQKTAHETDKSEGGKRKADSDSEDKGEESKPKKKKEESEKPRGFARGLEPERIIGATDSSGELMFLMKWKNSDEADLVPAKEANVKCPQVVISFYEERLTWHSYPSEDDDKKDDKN
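HP1-beta protein (50 nM final) preincubated 30 min at room temperature with biotinylated H3(1-18)K9me3 peptide (50 nM) in PBS pH 7.4, 0.01% Tween-20, then compound added for 30 min. AlphaScreen streptavidin donor/nickel chelate acceptor beads (10 ug/mL final), 30 min dark, luminescence read.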
Hits are given with their value; - = inactive; ? = inconclusive; . = not tested or not shown; [ ] = dose if it differs, or a comment. Calls come from the whole dose curve; as a rule, active = well fitted inhibition curve with a large enough effect; inconclusive = small, poorly fitted or top-dose-only effect; inactive = no such curve, though single readings can be large or run the other way.

SMILES	G9a block	BAZ2B inh	JMJD2A Tudor inh	L3MBTL1 inh	HP1b binding inh
O=C(NCCCN1CCOCC1)c1ccc2nc(Cc3ccccc3F)oc2c1	-	-	-	.	-
O=C(NCCc1ccccc1)C(=O)NCC(c1cccnc1)N1CCN(c2ccccc2F)CC1 (stereo unspecified)	-	-	-	.	-
Cc1occc1C(=O)N1CCCC(Nc2ccc(F)cc2)C1 (stereo unspecified)	.	-	-	.	-
CCSC1=NS(=O)(=O)c2ccccc21	.	.	-	.	.
COc1ccc(O)c(CN2CCN(C/C=C/c3ccccc3)CC2)c1	?	?	56.2µM	-	-
Cc1ccc(S(=O)(=O)N/N=C/c2ccc(C(=O)O)cc2)cc1	11µM	-	-	-	-
CCN(C(=O)Cn1c(=O)n(-c2ccccc2)c(=O)c2ccc(C(=O)NCc3ccc4c(c3)OCO4)cc21)c1cccc(C)c1	-	-	-	.	-
COc1ccc([N+](=O)[O-])cc1NC(=O)/C=C/C(=O)O	-	-	-	-	-
CC1(C)CC(=O)c2cc(-c3nc(-c4ccc(Cl)cc4)cs3)c(=O)n(-c3ccc(Cl)cc3)c2C1	-	-	-	.	-
Cc1cccc(NC(=O)c2ccc(-c3nc(CSc4ccccc4)c(C)o3)cc2)c1C	-	-	-	.	-
CC1(C)CC(NC(=S)Nc2ccc(S(N)(=O)=O)cc2)CC(C)(C)N1	50µM	-	-	-	-
OCCN1CCN(Cc2ccc3ccccc3c2)CC1	.	50µM	20µM	-	?
CCOc1ccccc1-n1nnnc1SCC(=O)NC(=O)Cc1ccccc1	10µM	-	-	-	-
CC(C)c1nc2cc(C(=O)N3CCNC(=O)C3c3cccc(F)c3)ccc2o1 (stereo unspecified)	-	-	-	.	-
O=C(Cc1ccccc1)NC(c1ccco1)c1c(O)ccc2ccccc12 (stereo unspecified)	50.1µM	?	?	-	-
Cc1ccc2c(c1)C(=O)OC(C(=O)Nc1ccc(C(=O)O)cc1)C2 (stereo unspecified)	-	-	-	.	-
Cc1cccnc1NC(=O)Nc1cccc2ccccc12	7.1µM	-	-	.	-
O=C(Nc1nnc(C2=COCCO2)o1)c1ccc(F)cc1	.	22µM	56µM	.	-
O=C1NN(c2ccc(Cl)c(Cl)c2)C(=O)/C1=C/c1ccc(-c2ccccc2C(=O)O)o1	40µM	40µM	?	.	?
Cc1ccc(S(=O)(=O)NN=C2CCC(C(C)(C)C)CC2)cc1[N+](=O)[O-] (stereo unspecified)	35µM	-	-	-	-
Cc1oc2c(c1C(=O)Nc1ccccc1Br)C1=NCCN1C=N2	-	-	-	.	-
Cc1cc(OCC(O)CN2CCN(c3cccc(Cl)c3)CC2)ccc1Cl (stereo unspecified)	-	-	79µM	.	-
CC(C)C[C@@H](CN)NC(=O)c1nc[nH]c1C(=O)N[C@@H](CC(=O)O)C(=O)CNC[C@H](C)NC(=O)c1nc[nH]c1C(=O)N[C@@H](CC(=O)O)C(=O)O	.	.	89.1µM	.	-
O=C(CSc1n[nH]c(-c2ccncc2)n1)NC1CCS(=O)(=O)C1 (stereo unspecified)	?	-	89µM	-	-
COc1cc2[nH]c(=S)n(Cc3ccco3)c(=O)c2cc1OC	3.55µM	-	-	.	-
SMILES	G9a block	BAZ2B inh	JMJD2A Tudor inh	L3MBTL1 inh	HP1b binding inh
c1cc(CN2CCN(C3CCCCCC3)CC2)ccn1	1.78µM	.	20µM	-	?
CCN(CC)c1ccc(/C=N/NC(=O)c2nnn(-c3nonc3N)c2-c2ccc(C)cc2)cc1	.	-	-	.	-
COc1ccc(-c2nnc(SCC(=O)N3CCCC3=O)n2N)cc1OC	.	.	-	-	-
S=c1[nH]c2cnccc2n1Cc1ccccc1	7.1µM	-	18µM	.	-
O=C(NCc1ccccc1Cl)c1cc(C(=O)C2CC2)c[nH]1	.	-	-	.	-
Cc1ccnc(SCC(=O)c2cc3ccccc3o2)n1	44.7µM	-	-	-	-
Cc1ccc(-n2nc(-c3cccnc3)cc2C(=O)N2CCOCC2)c(C)c1	45µM	-	-	.	-
CCCCn1c(SCC(=O)c2ccc(OCC)cc2)nc2cc(S(N)(=O)=O)ccc21	?	-	?	.	-
Cc1ccc(NC(=O)Cn2c(=O)n(CCCCC(=O)NCc3ccccc3Cl)c(=O)c3ccccc32)cc1	-	-	-	.	-
COc1cccc(C2NC(=O)c3sc(=S)n(-c4ccccc4)c3N2)c1 (stereo unspecified)	39.8µM	-	-	.	-
O=C(c1cc(-c2ccccc2)nn1CC1CC(c2cccnc2)=NO1)N1CCOCC1 (stereo unspecified)	.	.	?	.	-
Nc1c(C(=O)Nc2cccc(Cl)c2Cl)sc2nc(-c3cccnc3)ccc12	89.1µM	-	-	-	-
O=C(NCC1COc2ccccc2O1)c1ccccc1 (stereo unspecified)	-	-	-	-	-
COc1ccc(C2/C(=C(/O)c3ccc(F)cc3)C(=O)C(=O)N2CCCN(C)C)cc1 (stereo unspecified)	.	.	-	.	-
CCOC(=O)c1ccc(NC(=O)Cc2ccc(-n3c(CC)nc4cccnc43)cc2)cc1	-	-	-	.	-
O=C(Nc1ccc(N2CCCC2)c(Cl)c1)c1cccc(-c2cc3ccccc3oc2=O)c1	44.7µM	-	-	28.2µM	-
CC1(C)CC(=O)C2=C(C1)NC(SCC(=O)Nc1ccccc1)=C(C#N)C21CCCCC1	?	-	-	-	-
O=C(NCc1ccccc1)c1ccc(S(=O)(=O)N2CCCC2)cc1	-[12.7 µM]	-	-	.	-
CN(C)c1ccc(NC(=O)CSc2nnc(-c3cccs3)n2Cc2ccco2)cc1	10µM	45µM	40µM	.	?
Cc1ccc(N2C(=O)CC(N(O)C3CC(=O)N(c4ccc(C)cc4)C3=O)C2=O)cc1 (stereo unspecified)	?	-	-	-	-
CN(C)c1ccc(CNC(=O)c2cnc3sc(N4CCOCC4)nn3c2=O)cc1	-	?	?	.	-
COc1ccc(-n2nc(C(=O)NCC(=O)NCc3ccc(F)cc3)c3ccccc3c2=O)cc1	-	-	-	.	-
COc1ccccc1Nc1nc(N)nc(CSC(=S)N2CCCCC2C)n1 (stereo unspecified)	-	-	-	-	-
O=C(Nc1ccc(CN2CCCCC2)cc1)Nc1ccc(Br)cc1Cl	-	-	-	?	-
O=C(NCC1CCCO1)c1ccc(COc2ccc(F)cc2)o1 (stereo unspecified)	-[12.7 µM]	-	-	.	-
SMILES	G9a block	BAZ2B inh	JMJD2A Tudor inh	L3MBTL1 inh	HP1b binding inh
CNc1nc(CC(C)=O)ns1	79.4µM	-	-	-	-
Cc1c(NC(=O)c2c(NC(=O)CNC3CC3)sc3c2CCCC3)c(=O)n(-c2ccccc2)n1C	?	?	56µM	-	-
COc1ccc(OC)c(NC(=O)Cn2ncc3c2-c2ccccc2OC3)c1	-	-	-	.	-
CCc1ccc(NS(=O)(=O)c2c(C(=O)N3CCCCCC3)c(C)n(C)c2C)cc1	-	-	-	.	-
O=C1c2ccccc2NC(c2cccs2)N1O (stereo unspecified)	32µM	-	?	-	-
CCOC(=O)C1CCCCN1S(=O)(=O)c1csc(C(N)=O)c1 (stereo unspecified)	-	?	-	.	-
Cc1c(CCNC(=O)C(C)(C)C)sc2nc(-c3ccc(F)cc3)nn12	?	-	-	.	-
